The results in this text go back to the supplement of paper PMC4022240.

Common to all, as to assay: peptide microarray binding signal (635 nm), min-max normalized on array (fraction of array maximum); higher = stronger binding
Holding throughout (conditions): peptide region: H3 1-13

Assay [1] has as its target T1, HaloTag-ATRX ADD domain (163-292).
T1 chain: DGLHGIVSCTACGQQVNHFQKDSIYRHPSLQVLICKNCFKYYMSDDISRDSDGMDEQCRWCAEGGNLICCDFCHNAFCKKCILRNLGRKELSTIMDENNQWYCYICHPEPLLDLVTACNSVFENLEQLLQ
How it is done:
(§1)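 Histone 13-mer peptides were synthesized as cellulose conjugates with a C-terminal 20-atom PEG linker and printed in triplicate on nitrocellulose. The sequence given is the unmodified backbone; PTMs (Kme1/2/3, Kac, Sph/Tph, Rme/Rme2a/Rme2s, Rcit) are listed in the label and the 'peptide modifications' condition. Slides were probed at 4 °C for 1 h with biotin-labelled (HQ)5-HaloTag reader fusions (ATRX-ADD, ING2-PHD) then streptavidin-Alexa647, or with rabbit histone antibodies then anti-rabbit Alexa647. The mean 635 nm signal of the triplicate spots was scaled 0-1 between the lowest and highest values on each array.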

Assay [2] concerns the target HaloTag-ING2 PHD (mouse Ing2 200-280). How it is done:
as §1

Assay [3] addresses anti-H3K4me3 antibody ab8580. How it is done:
as §1

Assay [4] deals with anti-H3K9me3 antibody ab8898. How it is done:
as §1

[5] abbreviates: peptide modifications: H3K4me2 H3K9ac, binder concentration: 1:2,000 dilution.
The mark [6] stands for this setting: peptide modifications: H3K4me2 H3K9ac, binder concentration: 1:10,000 dilution.
[7] abbreviates: binder concentration: 1:2,000 dilution.
Where [8] appears, read: binder concentration: 1:10,000 dilution.
The mark [9] stands for this setting: peptide modifications: H3K4ac, binder concentration: 1:2,000 dilution.
Where [10] appears, read: peptide modifications: H3K4ac, binder concentration: 1:10,000 dilution.
The mark [11] stands for this setting: peptide modifications: H3K4ac H3K9ac, binder concentration: 1:2,000 dilution.
Setting [12] is: peptide modifications: H3K4ac H3K9ac, binder concentration: 1:10,000 dilution.
[13] abbreviates: peptide modifications: H3K4me2, binder concentration: 1:2,000 dilution.
Where [14] appears, read: peptide modifications: H3K4me2, binder concentration: 1:10,000 dilution.

± gives the standard deviation.

B1: H3 1-13 A R T Kme2 Q T A R Kac S T G G (peptide)
chain: ARTKQTARKSTGG
For B1, the “peptide microarray binding signal” value was 0.0115 ± 0.00036 in assay [1] (peptide modifications: H3K4me2 H3K9ac, binder concentration: 50 nM); 0.0237 ± 0.0019 in assay [1] (peptide modifications: H3K4me2 H3K9ac, binder concentration: 500 nM); 0.954 ± 0.21 in assay [2] (peptide modifications: H3K4me2 H3K9ac, binder concentration: 10 nM); 0.716 ± 0.27 in assay [2] (peptide modifications: H3K4me2 H3K9ac, binder concentration: 100 nM); 0.298 ± 0.09 in assay [3] (setting [5]); 0.293 ± 0.1 in assay [3] (setting [6]). For the same molecule, the “peptide microarray binding signal” value in assay [4] (setting [5]) came out at 0.00778 ± 0.00063; in assay [4] (setting [6]), 0.00824 ± 0.00044.

B2: H3 1-13 A R T K Q T A R K S T G G (peptide)
chain: ARTKQTARKSTGG
As to B2, the “peptide microarray binding signal” value in assay [1] (binder concentration: 50 nM) came out at 0.0155 ± 0.00087; in assay [1] (binder concentration: 500 nM), 0.0263 ± 0.0017; in assay [2] (binder concentration: 10 nM), 0.0231 ± 0.0017; in assay [2] (binder concentration: 100 nM), 0.00957 ± 0.0015; in assay [3] (setting [7]) it was 0.00185 ± 0.00055; in assay [3] (setting [8]), 0.00126 ± 6.5e-05. The “peptide microarray binding signal” value was determined as 0.00196 ± 0.00012 in assay [4] (setting [7]) and 0.000807 ± 1.5e-05 in assay [4] (setting [8]).

B3: H3 1-13 A R T Kac Q T A R K S T G G (peptide)
chain: ARTKQTARKSTGG
Consider B3, for which the “peptide microarray binding signal” value came out at 0.0102 ± 0.00024 in assay [1] (peptide modifications: H3K4ac, binder concentration: 50 nM); 0.0281 ± 0.0023 in assay [1] (peptide modifications: H3K4ac, binder concentration: 500 nM); 0.214 ± 0.045 in assay [2] (peptide modifications: H3K4ac, binder concentration: 10 nM); 0.0856 ± 0.085 in assay [2] (peptide modifications: H3K4ac, binder concentration: 100 nM); 0.00445 ± 0.0025 in assay [3] (setting [9]); 0.00188 ± 0.00011 in assay [3] (setting [10]). The figures for the “peptide microarray binding signal” value in assay [4] (setting [9]) and in assay [4] (setting [10]) were 0.00439 ± 0.00098 and 0.0019 ± 0.00014, respectively.

B4: H3 1-13 A R T Kac Q T A R Kac S T G G (peptide)
chain: ARTKQTARKSTGG
B4: the “peptide microarray binding signal” value in assay [1] (peptide modifications: H3K4ac H3K9ac, binder concentration: 50 nM) is 0.0941 ± 0.064; in assay [1] (peptide modifications: H3K4ac H3K9ac, binder concentration: 500 nM), 0.0794 ± 0.02; in assay [2] (peptide modifications: H3K4ac H3K9ac, binder concentration: 10 nM), 0.0863 ± 0.014; in assay [2] (peptide modifications: H3K4ac H3K9ac, binder concentration: 100 nM) it was 0.099 ± 0.0066; in assay [3] (setting [11]) it was 0.047 ± 0.0095; in assay [3] (setting [12]), 0.139 ± 0.057. Besides, the figures for the “peptide microarray binding signal” value in assay [4] (setting [11]) and in assay [4] (setting [12]) were 0.102 ± 0.0083 and 0.123 ± 0.018, respectively.

B5: H3 1-13 A R T Kme2 Q T A R K S T G G (peptide)
chain: ARTKQTARKSTGG
B5: the “peptide microarray binding signal” value in assay [1] (peptide modifications: H3K4me2, binder concentration: 50 nM) was 0.00564 ± 0.00013; in assay [1] (peptide modifications: H3K4me2, binder concentration: 500 nM), 0.0118 ± 0.00057; in assay [2] (peptide modifications: H3K4me2, binder concentration: 10 nM), 0.0623 ± 0.0073; in assay [2] (peptide modifications: H3K4me2, binder concentration: 100 nM), 0.0581 ± 0.0074; in assay [3] (setting [13]), 0.03 ± 0.01; in assay [3] (setting [14]), 0.0164 ± 0.0011. For the same molecule, the “peptide microarray binding signal” value turned out to be 0.00156 ± 0.00023 in assay [4] (setting [13]) and 0.00115 ± 2e-05 in assay [4] (setting [14]).
